Assay results as given in PubChem BioAssay.
For some assays here: Measured potencies and affinities stand elsewhere. Active and inactive are the calls of the source.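 Rule for the calls, unless noted: active = compound raising the membrane signal above positive-control mean plus 3 SD in both repeats, and a primary screen hit; inactive = the rest.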

Experiments:
[1] = test system: TRPC4 beta (transient receptor potential cation channel C4), mouse; assay: activators of mouse TRPC4 channel, confirmation, cell-based, Fluo4 calcium, HEK293 TRPC4beta/mu-opioid, duplicates, 10 µM (AID 2426;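 active = fluorescence ratio normalized to control raised more than 50% in primary screen plus both repeat runs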); conditions: Fluo4 calcium fluorescence, at 10 µM; stronger effect = higher value
[2] = test system: transient receptor potential cation channel C4 beta (TRPC4), mouse; assay: activators of mouse TRPC4 channel, confirmation, cell-based, second round, Fluo4, HEK293 TRPC4beta/mu-opioid, 1 µM (AID 2461;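 active = primary screen active and over 50% activation in each of two duplicate runs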); conditions: Fluo4 calcium fluorescence, at 1 µM; stronger effect = higher value
[3] = test system: TRPC4 (transient receptor potential cation channel C4 beta), mouse; assay: positive allosteric modulators of mouse TRPC4, confirmation, cell-based, second round, Fluo-4, HEK293 TRPC4beta/mu-opioid, 1 µM (AID 2554;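 active = primary screen hit whose fluorescence ratio, in both repeats, exceeds the weak agonist control mean by 3 SD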); conditions: DAMGO EC20, Fluo-4 calcium flux, at 1 µM; stronger effect = higher value
[4] = test system: TRPC4 beta (transient receptor potential cation channel C4), mouse; assay: positive allosteric modulators of mouse TRPC4, confirmation, cell-based, Fluo-4, HEK293 TRPC4beta/mu-opioid (AID 2555;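 active = primary screen hit whose calcium fluorescence ratio, in both repeats, exceeds the weak agonist control mean by 3 SD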); conditions: DAMGO EC20, Fluo-4 calcium flux, at 10 µM; stronger effect = higher value
[5] = target: Short transient receptor potential channel 4 (Mus musculus) (UniProt Q9QUQ5); assay: inhibitors of mouse TRPC4 channel, confirmation, cell-based, Fluo4, HEK293 TRPC4beta/mu-opioid (AID 2636;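 active = calcium signal cut by more than 3 SD below the full-agonist control yet still positive, in both repeats and the earlier primary screen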); conditions: DAMGO, Fluo4 calcium flux, at 10 µM; stronger effect = higher value
Chain of Short transient receptor potential channel 4 (Mus musculus) (Q9QUQ5 whole entry, looked up): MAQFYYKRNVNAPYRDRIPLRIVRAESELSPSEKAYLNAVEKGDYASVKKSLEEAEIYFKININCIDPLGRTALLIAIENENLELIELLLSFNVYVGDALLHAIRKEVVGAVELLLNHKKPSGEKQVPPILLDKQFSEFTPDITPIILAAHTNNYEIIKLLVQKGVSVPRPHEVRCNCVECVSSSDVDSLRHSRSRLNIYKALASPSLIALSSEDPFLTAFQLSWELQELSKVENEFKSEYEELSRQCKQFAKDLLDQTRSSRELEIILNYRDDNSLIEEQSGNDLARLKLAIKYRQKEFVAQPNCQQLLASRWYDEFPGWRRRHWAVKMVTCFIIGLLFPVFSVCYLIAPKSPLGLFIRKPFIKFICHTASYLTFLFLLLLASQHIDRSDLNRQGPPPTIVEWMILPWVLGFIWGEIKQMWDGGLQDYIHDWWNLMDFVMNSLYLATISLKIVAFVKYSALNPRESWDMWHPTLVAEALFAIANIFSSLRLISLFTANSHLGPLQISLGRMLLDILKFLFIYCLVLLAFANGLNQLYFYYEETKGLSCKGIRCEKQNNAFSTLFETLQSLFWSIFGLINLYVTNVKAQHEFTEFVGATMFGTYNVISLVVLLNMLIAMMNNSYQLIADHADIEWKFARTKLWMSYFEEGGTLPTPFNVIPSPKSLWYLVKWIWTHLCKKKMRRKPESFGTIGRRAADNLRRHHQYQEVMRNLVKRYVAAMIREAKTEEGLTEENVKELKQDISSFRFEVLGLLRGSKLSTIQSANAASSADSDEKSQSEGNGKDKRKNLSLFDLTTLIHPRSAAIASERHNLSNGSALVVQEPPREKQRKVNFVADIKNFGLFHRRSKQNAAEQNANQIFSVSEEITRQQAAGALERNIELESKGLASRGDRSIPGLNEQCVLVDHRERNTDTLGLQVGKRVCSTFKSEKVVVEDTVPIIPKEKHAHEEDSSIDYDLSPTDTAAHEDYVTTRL

[6] = target: Short transient receptor potential channel 4 (Mus musculus) (UniProt Q9QUQ5); assay: inhibitors of mouse TRPC4 channel, confirmation, cell-based, second round, Fluo4, HEK293 TRPC4beta/mu-opioid, 1 µM (AID 2637;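 active = calcium signal ratio cut to more than 3 SD under the fully stimulated control mean yet still positive, in both repeats and the primary screen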;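 for inhibition: percent of integrated ratio relative to wells lacking test compound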); conditions: Fluo4 calcium flux, DAMGO, at 1 µM; stronger effect = higher value
[7] = target: Short transient receptor potential channel 4 (Mus musculus) (UniProt Q9QUQ5); assay: mouse TRPC4 channel activators, dose response, cell-based, HEK293 TRPC4/mu-opioid, Fluo-4 calcium (AID 434937;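 active = primary screen activator hit with a dose response curve and TRPC4 channel activation at any tested dose; inactive = no activation, no dose response, or not a primary hit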)
[8] = target: Short transient receptor potential channel 4 (Mus musculus) (UniProt Q9QUQ5); assay: TRPC4 positive allosteric modulators, dose response, cell-based, HEK293 TRPC4/mu-opioid, Fluo-4 calcium, EC20 DAMGO (AID 434941;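 active = earlier screen potentiator hit that boosts the TRPC4 ion channel at some dose, with a dose response; inactive = no potentiation, no dose response, or not a prior hit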;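 note: calcium entry triggered by an EC20 dose of DAMGO at the co-expressed mu-opioid receptor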)
[9] = target: Short transient receptor potential channel 6 (Mus musculus) (UniProt Q61143); assay: inhibition of mouse TRPC6 channel, confirmation, selectivity assay for TRPC4 inhibitor project, cell-based, HEK293, membrane potential dye, duplicate (AID 434948;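 active = active in primary screen and both duplicates, each dropping signal beyond three positive-control SD with fluorescence still positive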); conditions: HEK293 TRPC6, membrane potential dye fluorescence, at 10 µM, stimulated with maximal-effect acetylcholine; stronger effect = higher value
Chain of Short transient receptor potential channel 6 (Mus musculus) (Q61143 whole entry, looked up): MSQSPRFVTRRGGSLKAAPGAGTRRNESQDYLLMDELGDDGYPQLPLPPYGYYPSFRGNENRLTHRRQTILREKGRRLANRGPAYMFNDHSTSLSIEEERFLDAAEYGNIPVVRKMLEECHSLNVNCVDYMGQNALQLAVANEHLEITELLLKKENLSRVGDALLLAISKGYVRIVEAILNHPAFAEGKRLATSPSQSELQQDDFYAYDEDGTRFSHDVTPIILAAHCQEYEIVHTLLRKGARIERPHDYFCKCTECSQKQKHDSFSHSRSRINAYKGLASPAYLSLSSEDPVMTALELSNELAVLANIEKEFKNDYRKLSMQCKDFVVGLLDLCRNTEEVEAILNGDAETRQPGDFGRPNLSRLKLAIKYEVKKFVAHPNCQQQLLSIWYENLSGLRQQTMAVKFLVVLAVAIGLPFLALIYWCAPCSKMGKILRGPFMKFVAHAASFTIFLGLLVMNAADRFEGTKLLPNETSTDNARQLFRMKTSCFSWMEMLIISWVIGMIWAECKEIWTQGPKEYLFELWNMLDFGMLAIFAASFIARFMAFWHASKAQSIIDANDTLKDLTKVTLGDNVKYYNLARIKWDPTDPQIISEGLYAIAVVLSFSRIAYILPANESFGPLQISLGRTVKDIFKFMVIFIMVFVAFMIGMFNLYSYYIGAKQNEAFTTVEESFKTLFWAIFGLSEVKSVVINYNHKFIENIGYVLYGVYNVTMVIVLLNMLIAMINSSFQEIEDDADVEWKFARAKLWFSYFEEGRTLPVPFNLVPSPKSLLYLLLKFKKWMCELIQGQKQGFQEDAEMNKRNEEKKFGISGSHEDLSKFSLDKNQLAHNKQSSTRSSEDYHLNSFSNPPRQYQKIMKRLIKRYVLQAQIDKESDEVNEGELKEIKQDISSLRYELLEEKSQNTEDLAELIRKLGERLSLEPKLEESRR

[10] = target: Short transient receptor potential channel 6 (Mus musculus) (UniProt Q61143); assay: activation of mouse TRPC6 channel, confirmation, selectivity assay for TRPC4 activator project, cell-based, HEK293, membrane potential dye, duplicate (AID 434950;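 active = membrane potential signal rise above negative control mean plus 3 SD in both duplicates, also active in the earlier TRPC4 screen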); conditions: HEK293 TRPC6, membrane potential fluorescence, at 10 µM; stronger effect = higher value
[11] = target: Short transient receptor potential channel 6 (Mus musculus) (UniProt Q61143); assay: TRPC6 potentiation by TRPC4 potentiator hits, confirmation, selectivity assay for TRPC4 potentiator project, HEK293 cells, membrane potential dye, duplicate (AID 434952); conditions: HEK293 TRPC6, membrane potential dye fluorescence, at 10 µM, maximal acetylcholine added after compound; stronger effect = higher value
[12] = target: Short transient receptor potential channel 4 (Mus musculus) (UniProt Q9QUQ5); assay: calcium flux activators in TRPC4/5HT1a cells, counter-screen for TRPC4 activator project, cell-based, second counter screen, HEK293 TRPC4/5HT1a, Fluo-4 (AID 434977;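 active = calcium signal rise above buffer-control mean plus 5 SD in both duplicates, and also a hit in the primary screen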); conditions: Fluo-4 calcium flux, at 10 µM; stronger effect = higher value
[13] = calcium flux inhibitors in TRPC4/5HT1a cells, confirmation, counter-screen for TRPC4 inhibitor project, cell-based, second counter screen, HEK293 TRPC4/5HT1a, Fluo-4 (AID 434978;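 active = primary screen active whose calcium signal fell more than 3 SD beyond the full-serotonin control mean in both duplicate plates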;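 for outcome: serotonin given first at submaximal then at maximal dose after compound preincubation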); conditions: Fluo-4 calcium flux, at 10 µM, serotonin added to trigger calcium flux; stronger effect = higher value
[14] = test system: TRPC4 (mouse), co-expressed with 5HT1a in HEK293; assay: calcium flux potentiators in TRPC4/5HT1a cells, confirmation, counter-screen for TRPC4 potentiator project, cell-based, second counter screen, HEK293 TRPC4/5HT1a, Fluo-4 (AID 434979;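 active = signal rise over 3 SD above mean of control wells given weak agonist, in both repeats and first screen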); conditions: Fluo-4 calcium flux, at 10 µM, serotonin added at its EC20 dose; stronger effect = higher value
[15] = calcium flux activation in mu-opioid HEK293 cells, confirmation, counter-screen for TRPC4 activator project, cell-based, HEK293 mu-opioid receptor line (AID 449723;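 active = hit in primary screen, with calcium signal over 5 SD above buffer well mean in both duplicates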;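 note: counter screen cells carry the mu-opioid receptor alone and lack TRPC4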); conditions: Fluo-4 calcium fluorescence, at 10 µM; stronger effect = higher value
[16] = calcium flux enhancement in mu-opioid HEK293 cells, confirmation, counter-screen for TRPC4 allosteric potentiator project, cell-based, HEK293 mu-opioid receptor line (AID 449724;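 active = calcium signal rise more than 3 SD above the low-dose agonist control mean, in both duplicate plates and the primary screen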); conditions: Fluo-4 calcium flux, at 10 µM, compound added before EC20 DAMGO stimulus; stronger effect = higher value

For Oc1c(CN2CCCCC2)cc(Br)c2cccnc12, the outcome [1] was “inactive”, the outcome [2] was “inactive” and the outcome [3] was “inactive”. For the same compound, the outcome [4] was “inactive”, the inhibition [5] was 93% (active) and the outcome [6] was “inactive”. The outcome [7] was “inactive”, the outcome [8] was “inactive” and the outcome [9] was “inactive”. For the same compound, the outcome [10] was “inactive”, the outcome [11] was “inactive” and the outcome [12] was “inactive”. The inhibition [13] was 4.44% (active), the outcome [14] was “inactive” and the outcome [15] was “inactive”. The outcome [16] was “inactive”.
For Brc1ccc(N/N=C(/N=Nc2nn[nH]n2)c2ccccc2)cc1, the outcome [1] was “inactive”, the outcome [2] was “inactive” and the outcome [3] was “inactive”. For the same compound, the outcome [4] was “inactive”, the outcome [5] was “inactive” and the outcome [6] was “inactive”. The outcome [7] was “inactive”, the outcome [8] was “inactive” and the inhibition [9] was 25.5% (active). For the same compound, the outcome [10] was “inactive”, the outcome [11] was “inactive” and the outcome [12] was “inactive”. For the same compound, the inhibition [13] was 30.4% (active), the outcome [14] was “inactive” and the outcome [15] was “inactive”. For the same compound, the outcome [16] was “inactive”.
In the case of Cc1cccn2c(=O)c(/C=N/O)c(N3CCCC3)nc12, the outcome [1] was “inactive”, the outcome [2] was “inactive” and the outcome [3] was “inactive”. The outcome [4] was “inactive”, the inhibition [5] was 57% (active) and the inhibition [6] was 72% (active). The outcome [7] was “inactive”, the outcome [8] was “inactive” and the outcome [9] was “inactive”. The outcome [10] was “inactive”, the outcome [11] was “inactive” and the outcome [12] was “inactive”. For the same compound, the inhibition [13] was 35% (active), the outcome [14] was “inactive” and the outcome [15] was “inactive”. The outcome [16] was “inactive”.
For CCCCCCCNC(=O)COc1ccc2c(c1)C(=O)CC(C)(C)O2, the outcome [1] was “inactive”, the outcome [2] was “inactive” and the outcome [3] was “inactive”. The outcome [4] was “inactive”, the inhibition [5] was 81% (active) and the inhibition [6] was 46% (active). The outcome [7] was “inactive”, the outcome [8] was “inactive” and the outcome [9] was “inactive”. The outcome [10] was “inactive”, the outcome [11] was “inactive” and the outcome [12] was “inactive”. For the same compound, the inhibition [13] was 24.7% (active), the outcome [14] was “inactive” and the outcome [15] was “inactive”. For the same compound, the outcome [16] was “inactive”.
For COCCn1c(SCc2ccc(OC)c(F)c2)nc2ccccc2c1=O, the outcome [1] was “inactive”, the outcome [2] was “inactive” and the outcome [3] was “inactive”. For the same compound, the outcome [4] was “inactive”, the inhibition [5] was 95% (active) and the outcome [6] was “inactive”. The outcome [7] was “inactive”, the outcome [8] was “inactive” and the outcome [9] was “inactive”. The outcome [10] was “inactive”, the outcome [11] was “inactive” and the outcome [12] was “inactive”. The inhibition [13] was 16.1% (active), the outcome [14] was “inactive” and the outcome [15] was “inactive”. The outcome [16] was “inactive”.
In the case of COc1cccc(N2CC(O)=C(c3nc4ccccc4c(=O)[nH]3)C2=N)c1, the outcome [1] was “inactive”, the outcome [2] was “inactive” and the outcome [3] was “inactive”. The outcome [4] was “inactive”, the inhibition [5] was 74% (active) and the inhibition [6] was 47% (active). For the same compound, the outcome [7] was “inactive”, the outcome [8] was “inactive” and the outcome [9] was “inactive”. The outcome [10] was “inactive”, the outcome [11] was “inactive” and the outcome [12] was “inactive”. For the same compound, the inhibition [13] was 37.5% (active), the outcome [14] was “inactive” and the outcome [15] was “inactive”. For the same compound, the outcome [16] was “inactive”.
For Cc1cc(N/N=C/c2ccccc2F)c2ccccc2n1, the outcome [1] was “inactive”, the outcome [2] was “inactive” and the outcome [3] was “inactive”. The outcome [4] was “inactive”, the inhibition [5] was 97% (active) and the inhibition [6] was 67% (active). The outcome [7] was “inactive”, the outcome [8] was “inactive” and the outcome [9] was “inactive”. The outcome [10] was “inactive”, the outcome [11] was “inactive” and the outcome [12] was “inactive”. The inhibition [13] was 13.1% (active), the outcome [14] was “inactive” and the outcome [15] was “inactive”. The outcome [16] was “inactive”.
For Clc1cccc(C[n+]2cc(-c3ccccc3)n3c2CCC3)c1, the outcome [1] was “inactive”, the outcome [2] was “inactive” and the outcome [3] was “inactive”. The outcome [4] was “inactive”, the inhibition [5] was 95% (active) and the inhibition [6] was 51% (active). The outcome [7] was “inactive”, the outcome [8] was “inactive” and the outcome [9] was “inactive”. The outcome [10] was “inactive”, the outcome [11] was “inactive” and the outcome [12] was “inactive”. The inhibition [13] was 15.5% (active), the outcome [14] was “inactive” and the outcome [15] was “inactive”. The outcome [16] was “inactive”.
In the case of CCCNCc1cc(Br)ccc1OCC(=O)NCCc1ccccc1, the outcome [1] was “inactive”, the outcome [2] was “inactive” and the outcome [3] was “inactive”. For the same compound, the outcome [4] was “inactive”, the inhibition [5] was 99% (active) and the inhibition [6] was 52% (active). The outcome [7] was “inactive”, the outcome [8] was “inactive” and the outcome [9] was “inactive”. For the same compound, the outcome [10] was “inactive”, the outcome [11] was “inactive” and the outcome [12] was “inactive”. For the same compound, the outcome [13] was “inactive”, the outcome [14] was “inactive” and the outcome [15] was “inactive”. The outcome [16] was “inactive”.
In the case of Nc1cc(=O)nc(SCC(=O)N2CCN(c3ccccc3)CC2)n1-c1ccc(F)cc1, the outcome [1] was “inactive”, the outcome [2] was “inactive” and the outcome [3] was “inactive”. For the same compound, the outcome [4] was “inactive”, the inhibition [5] was 95% (active) and the inhibition [6] was 45% (active). For the same compound, the outcome [7] was “inactive”, the outcome [8] was “inactive” and the outcome [9] was “inactive”. For the same compound, the outcome [10] was “inactive”, the outcome [11] was “inactive” and the outcome [12] was “inactive”. For the same compound, the inhibition [13] was 43.7% (active), the outcome [14] was “inactive” and the outcome [15] was “inactive”. For the same compound, the outcome [16] was “inactive”.
For Cc1ccc(NC(=O)CN2CCc3ccccc3C2)cc1F, the outcome [1] was “inactive”, the outcome [2] was “inactive” and the outcome [3] was “inactive”. The outcome [4] was “inactive”, the inhibition [5] was 88% (active) and the outcome [6] was “inactive”. For the same compound, the outcome [7] was “inactive”, the outcome [8] was “inactive” and the outcome [9] was “inactive”. For the same compound, the outcome [10] was “inactive”, the outcome [11] was “inactive” and the outcome [12] was “inactive”. For the same compound, the outcome [13] was “inactive”, the outcome [14] was “inactive” and the outcome [15] was “inactive”. For the same compound, the outcome [16] was “inactive”.
With CCCOc1cccc(C(=O)NCCNC(=O)c2ccco2)c1 the outcome [1] was “inactive”, the outcome [2] was “inactive” and the outcome [3] was “inactive”. For the same compound, the outcome [4] was “inactive”, the outcome [5] was “inactive” and the outcome [6] was “inactive”. The outcome [7] was “inactive”, the outcome [8] was “inactive” and the outcome [9] was “inactive”. The outcome [10] was “inactive”, the outcome [11] was “inactive” and the outcome [12] was “inactive”. The outcome [13] was “inactive”, the outcome [14] was “inactive” and the outcome [15] was “inactive”. The outcome [16] was “inactive”.
For CCOC(=O)CSc1nc2c(sc(=S)n2-c2ccccc2OC)c(=O)n1-c1ccccc1OC, the outcome [1] was “inactive”, the outcome [2] was “inactive” and the outcome [3] was “inactive”. The outcome [4] was “inactive”, the inhibition [5] was 71% (active) and the inhibition [6] was 38% (active). For the same compound, the outcome [7] was “inactive”, the outcome [8] was “inactive” and the outcome [9] was “inactive”. The outcome [10] was “inactive”, the outcome [11] was “inactive” and the outcome [12] was “inactive”. For the same compound, the inhibition [13] was 31.3% (active), the outcome [14] was “inactive” and the outcome [15] was “inactive”. The outcome [16] was “inactive”.
In the case of C=CCn1cnc2scc(-c3ccc(CC)cc3)c2c1=O, the outcome [1] was “inactive”, the outcome [2] was “inactive” and the outcome [3] was “inactive”. The outcome [4] was “inactive”, the inhibition [5] was 57% (active) and the outcome [6] was “inactive”. For the same compound, the outcome [7] was “inactive”, the outcome [8] was “inactive” and the outcome [9] was “inactive”. The outcome [10] was “inactive”, the outcome [11] was “inactive” and the outcome [12] was “inactive”. The outcome [13] was “inactive”, the outcome [14] was “inactive” and the outcome [15] was “inactive”. For the same compound, the outcome [16] was “inactive”.
